# Measured values taken from PubChem BioAssay.
# Active and inactive are the calls of the source.
# Assays:
# [1] = binders of probe aFSTL3 on microarray, primary screen, stem cell growth factor project, biochemical, small-molecule microarray, fluorescence 635/667 (AID 1064); conditions: higher = more signal;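 further: measures binding of the biotinylated anti-FSTL3 antibody to printed compounds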
# [2] = binders from COS7 lysate, DM2A8 probe, primary screen, torsin A project, cell lysate, small-molecule microarray, fluorescence 635/667 (AID 1065); conditions: higher = more signal, COS7 lysate expressing mutant human TOR1A
# [3] = binders of probe aFGF2 on microarray, primary screen, stem cell growth factor project, biochemical, small-molecule microarray, fluorescence 635/667 (AID 1067); conditions: higher = more signal;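 further: measures binding of biotinylated aFGF2 protein to printed compounds on slides; z-score merges feature fluorescence and signal-to-noise across triplicate slides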
# [4] = binders of probe aFGF10 on microarray, primary screen, stem cell growth factor project, biochemical, small-molecule microarray, fluorescence 635/667 (AID 1071); conditions: higher = more signal;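 further: score merges 667 nm spot intensity and signal to noise from triplicate slides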
# [5] = target: Neurogenic locus notch homolog protein 2 (Homo sapiens) (UniProt Q04721); assay: Notch2 binders on small-molecule microarrays, primary screen, biochemical, small-molecule microarray, 635 nm fluorescence, stem cell growth factors (AID 1073); conditions: Notch2 binding, higher = more signal
# [6] = target: Pro-neuregulin-1, membrane-bound isoform (Homo sapiens) (UniProt Q02297); assay: NRG1 binders on small-molecule microarrays, primary screen, psychiatric disease protein project, biochemical, small-molecule microarray, fluorescence 635/667 (AID 1075); conditions: NRG1 binding, 635 nm fluorescence, higher = more signal;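 further: score combines 667 nm spot fluorescence with signal to noise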
# [7] = tested on: Neuregulin-1 EGF-like domain; assay: binders of neuregulin-1 EGF-like domain, primary screen, biochemical, small-molecule microarray, 635 nm fluorescence (AID 1081); conditions: small-molecule microarray binding, higher = more signal;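 further: binding of the protein to compounds printed on small-molecule microarray slides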
# [8] = FRG1 promoter luciferase signal modulators, primary screen, FRG1 inhibition for FSHD, cell-based, C2C12 myotubes, firefly/Renilla luciferase, luminescence (AID 1084); conditions: higher = more signal, called active from +8 up or from −8 down
# [9] = binders of probe aFST on microarray, primary screen, stem cell growth factor project, biochemical, small-molecule microarray, fluorescence 635/667 (AID 1086); conditions: higher = more signal;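 further: score merges 667 nm fluorescence with signal-to-noise of each printed compound spot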
# [10] = binders of probe aHhip on microarray, primary screen, stem cell growth factor project, biochemical, small-molecule microarray, fluorescence 635/667 (AID 1087); conditions: higher = more signal;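 further: score merges spot fluorescence at 667nm with spot signal to noise ratio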
# Neurogenic locus notch homolog protein 2 (Homo sapiens), sequence (Q04721 whole entry, looked up, canonical isoform): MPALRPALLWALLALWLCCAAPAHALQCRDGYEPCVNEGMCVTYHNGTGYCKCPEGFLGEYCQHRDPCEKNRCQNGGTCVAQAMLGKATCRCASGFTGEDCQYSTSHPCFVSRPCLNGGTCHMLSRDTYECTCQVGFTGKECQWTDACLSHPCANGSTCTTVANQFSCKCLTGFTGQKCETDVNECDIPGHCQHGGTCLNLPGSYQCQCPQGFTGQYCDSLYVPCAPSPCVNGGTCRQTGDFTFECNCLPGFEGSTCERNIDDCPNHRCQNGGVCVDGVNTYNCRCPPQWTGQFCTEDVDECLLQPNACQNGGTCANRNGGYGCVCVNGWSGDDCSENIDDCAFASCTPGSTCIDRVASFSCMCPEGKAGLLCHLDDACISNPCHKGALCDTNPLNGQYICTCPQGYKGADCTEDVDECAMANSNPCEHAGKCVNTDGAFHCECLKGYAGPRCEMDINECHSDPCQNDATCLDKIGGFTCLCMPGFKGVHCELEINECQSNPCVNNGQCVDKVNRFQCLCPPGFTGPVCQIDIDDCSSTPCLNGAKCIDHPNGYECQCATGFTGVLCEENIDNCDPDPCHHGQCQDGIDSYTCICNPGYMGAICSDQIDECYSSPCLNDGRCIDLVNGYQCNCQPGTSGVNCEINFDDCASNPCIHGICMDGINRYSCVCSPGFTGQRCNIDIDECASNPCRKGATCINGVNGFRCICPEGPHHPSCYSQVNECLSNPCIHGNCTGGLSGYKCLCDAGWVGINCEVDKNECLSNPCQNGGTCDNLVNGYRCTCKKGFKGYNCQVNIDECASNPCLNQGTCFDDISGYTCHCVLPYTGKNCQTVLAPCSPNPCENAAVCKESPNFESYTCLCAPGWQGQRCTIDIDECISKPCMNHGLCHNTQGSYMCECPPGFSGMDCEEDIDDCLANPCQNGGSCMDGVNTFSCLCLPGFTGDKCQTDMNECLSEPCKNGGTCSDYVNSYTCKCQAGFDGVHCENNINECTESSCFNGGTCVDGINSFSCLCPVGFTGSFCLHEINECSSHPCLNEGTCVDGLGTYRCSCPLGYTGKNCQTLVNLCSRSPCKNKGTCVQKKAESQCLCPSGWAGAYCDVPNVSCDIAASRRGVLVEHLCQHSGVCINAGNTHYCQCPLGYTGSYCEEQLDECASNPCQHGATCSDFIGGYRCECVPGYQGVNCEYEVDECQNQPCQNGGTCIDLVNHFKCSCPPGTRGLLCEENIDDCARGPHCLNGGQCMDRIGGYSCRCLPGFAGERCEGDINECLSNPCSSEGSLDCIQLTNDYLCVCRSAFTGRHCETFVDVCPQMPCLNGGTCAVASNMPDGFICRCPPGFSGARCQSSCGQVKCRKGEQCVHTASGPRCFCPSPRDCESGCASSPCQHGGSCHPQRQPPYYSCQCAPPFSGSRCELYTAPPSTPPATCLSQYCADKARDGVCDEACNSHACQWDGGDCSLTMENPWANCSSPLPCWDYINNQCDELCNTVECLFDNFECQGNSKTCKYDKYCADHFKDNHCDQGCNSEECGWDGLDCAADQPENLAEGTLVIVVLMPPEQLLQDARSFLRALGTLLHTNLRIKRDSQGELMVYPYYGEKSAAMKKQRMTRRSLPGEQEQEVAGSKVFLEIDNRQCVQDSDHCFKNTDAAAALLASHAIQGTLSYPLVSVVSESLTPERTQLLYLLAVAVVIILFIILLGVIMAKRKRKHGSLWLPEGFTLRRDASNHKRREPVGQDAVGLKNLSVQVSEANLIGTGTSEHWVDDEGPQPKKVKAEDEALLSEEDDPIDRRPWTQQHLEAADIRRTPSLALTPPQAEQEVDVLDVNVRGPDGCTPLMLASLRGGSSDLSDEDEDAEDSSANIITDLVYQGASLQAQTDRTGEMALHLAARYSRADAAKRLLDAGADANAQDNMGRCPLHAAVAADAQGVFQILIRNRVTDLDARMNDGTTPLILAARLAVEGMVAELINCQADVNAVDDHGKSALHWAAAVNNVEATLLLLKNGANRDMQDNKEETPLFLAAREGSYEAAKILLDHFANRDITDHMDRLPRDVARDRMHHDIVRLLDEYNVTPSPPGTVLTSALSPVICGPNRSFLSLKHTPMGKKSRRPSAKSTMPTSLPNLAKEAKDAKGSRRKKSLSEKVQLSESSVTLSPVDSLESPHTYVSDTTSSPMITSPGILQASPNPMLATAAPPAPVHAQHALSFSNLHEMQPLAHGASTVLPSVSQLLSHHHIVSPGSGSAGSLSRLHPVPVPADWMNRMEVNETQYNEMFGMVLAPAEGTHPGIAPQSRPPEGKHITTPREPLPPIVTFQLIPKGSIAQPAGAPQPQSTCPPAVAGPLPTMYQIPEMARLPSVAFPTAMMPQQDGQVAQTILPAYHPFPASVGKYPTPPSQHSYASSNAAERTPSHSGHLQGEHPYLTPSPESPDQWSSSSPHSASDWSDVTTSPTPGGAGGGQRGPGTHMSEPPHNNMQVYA
# Pro-neuregulin-1, membrane-bound isoform (Homo sapiens), sequence (Q02297 whole entry, looked up, the tested form may be a part, canonical isoform): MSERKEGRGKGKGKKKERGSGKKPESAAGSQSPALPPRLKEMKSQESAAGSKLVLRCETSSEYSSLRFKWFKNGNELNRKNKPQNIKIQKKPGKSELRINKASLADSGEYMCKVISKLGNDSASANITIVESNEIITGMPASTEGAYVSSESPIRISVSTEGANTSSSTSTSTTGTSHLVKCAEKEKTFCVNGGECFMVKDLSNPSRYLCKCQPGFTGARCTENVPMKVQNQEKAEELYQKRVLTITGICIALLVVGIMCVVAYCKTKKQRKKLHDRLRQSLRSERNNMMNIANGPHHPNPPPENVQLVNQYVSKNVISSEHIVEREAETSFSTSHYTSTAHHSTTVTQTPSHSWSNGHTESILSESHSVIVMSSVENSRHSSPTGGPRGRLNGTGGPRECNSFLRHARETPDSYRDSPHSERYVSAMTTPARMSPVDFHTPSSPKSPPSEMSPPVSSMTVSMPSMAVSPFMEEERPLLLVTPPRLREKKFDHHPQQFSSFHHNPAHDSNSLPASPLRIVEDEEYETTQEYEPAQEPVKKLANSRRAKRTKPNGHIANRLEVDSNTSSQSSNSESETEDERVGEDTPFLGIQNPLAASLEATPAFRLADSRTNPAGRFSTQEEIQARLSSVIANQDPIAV
SMILES,composite z-score [1],composite z-score [2],composite z-score [3],composite z-score [4],composite z-score [5],composite z-score [6],composite z-score [7],z-score [8],composite z-score [9],composite z-score [10]
COc1ccc(CCNC(=O)[C@@]2(Sc3ccc(C)cc3)CC(=O)N(C(C)C)[C@@H]2c2ccc(CO)cc2)cc1,1.09,0.53,-0.129,-0.0606,-1.35,0.871,0.401,-0.921 (inactive),-0.686,0.021
C=CCC(OC(C)=O)[C@@H]1[C@@H](N(Cc2ccc(-c3cccc(C(F)(F)F)c3)o2)C(=O)Cc2ccc(F)cc2)c2cc(OCCCO)ccc2N1C(=O)c1ccc2ccccc2c1 (stereo not given in full),0.196,0.167,-0.133,-0.428,-0.58,-0.28,-0.0656,0.512 (inactive),0.487,-0.0994
CCCCN1CC=CC23O[C@@H]4/C=C\CCC(C)OC(=O)C4[C@H]2C(=O)N(C(C)CO)[C@@H]3C1=O (stereo not given in full),-0.126,-0.248,-0.164,-0.0863,-0.831,-1,0.331,-0.3 (inactive),-0.536,0.0373
CN(C)CCCC[C@@H]1NC(=O)[C@H]2C[C@@H](C(=O)O)[C@@H](c3cccc(OCCO)c3)N2C1=O,0.794,1.13,-0.0238,0.105,0.146,0.212,1.44,6.56 (inactive),0.547,0.0374
COC(=O)[C@@]1(Cc2ccc(F)cc2)[C@H]2c3cc(C(=O)N(C)C)n(CCn4cc([N+](=O)[O-])nc4C)c3C[C@H]2CN1C(=O)c1ccccc1,0.729,-0.498,0.22,0.422,1.43,1.36,1.19,1.26 (inactive),0.593,-0.166
O=C1C2C=CC(C(O)c3cccs3)N(Nc3ccccc3)C2C(=O)N1c1ccccc1 (stereo not given),0.629,-0.0855,-0.0459,0.0873,0.878,0.97,0.964,-1.49 (inactive),0.35,-0.0237
O=C1O[C@@H](c2ccccc2)[C@@H](c2ccccc2)N2[C@@H](c3ccc(O)cc3)[C@]3(C(=O)Nc4ccc(C#CC5=CCCCC5)cc43)[C@@H](C(=O)N3CCCCCCC3)[C@H]12,2.95,0.905,0.347,0.294,0.861,0.705,1.3,-1.38 (inactive),2.44,0.271
CCOC(=O)C1=CC[C@@H](c2ccc(F)cc2)N(S(=O)(=O)c2ccc(C)cc2)[C@H]1c1ccc([N+](=O)[O-])cc1,-0.283,-0.237,-0.0277,0.639,1.26,1.1,1,-0.507 (inactive),0.919,-0.0645
CC[C@H](C)C(=O)O[C@H]1CC[C@]2(C)C3=C(CCC2C1(C)C)[C@]1(C)CC[C@H]([C@H](C)CCCC(C)C)[C@@]1(C)CC3 (stereo not given in full),-0.598,0.191,-0.0691,0.332,0.414,0.0345,0.966,0.169 (inactive),0.0889,0.315
O=C1c2ccccc2[C@@]2(Cc3ccccc3N(Cc3ccccc3)C2=O)[C@H](c2ccc(CO)cc2)N1Cc1ccccc1,0.55,-0.0642,-0.078,-0.221,-0.476,-0.605,-0.564,0.161 (inactive),-0.351,-0.0645
CC(C)CNC(=O)[C@@H]1c2ccccc2C(=O)N(C2Cc3ccccc3C2)[C@H]1c1ccc(CO)cc1,0.192,-0.372,-0.0737,0.261,-0.51,1.29,1.39,-1.56 (inactive),-0.316,-0.166
COC(=O)[C@@]1(Cc2ccc(OC)cc2)[C@H]2c3cc(C(=O)N(C)C)n(Cc4ccsc4Br)c3C[C@H]2CN1C(=O)c1ccccc1,0.254,-0.162,0.336,0.752,1.64,1.89,0.856,-0.778 (inactive),0.45,0.239
CC(C)[Si](C#CCCCC#N)(O[C@H](c1ccccc1)c1cn([C@H](C)c2ccccc2)nn1)C(C)C,-0.207,0.268,-0.0538,0.505,0.792,0.816,0.726,-2.24 (inactive),0.612,-0.214
COC(=O)[C@H](Cc1ccc(O)cc1)N1CC2=CCCC=C[C@@H]2[C@H]1[C@H](O)Cc1ccccc1,-0.565,-0.214,-0.124,0.288,0.35,0.166,0.324,-0.106 (inactive),0.166,-0.132
Cc1ccc(F)cc1S(=O)(=O)N[C@@H]1CCN(Cc2ccc3c(c2)OCO3)C1,-0.125,0.267,-0.135,-0.0066,-0.898,-0.474,-0.276,-4.06 (inactive),-0.264,-0.0994
COC(=O)[C@@]1(Cc2ccccc2)[C@@H]2[C@@H](CC(=O)[C@H]2CC(=O)C(=O)N(C)C)CN1C(=O)c1ccccc1,0.186,-1,-0.169,0.281,1.19,1.89,1.21,1.1 (inactive),0.319,-0.0994
